Source: PubChem (National Center for Advancing Translational Sciences (NCATS))
A selection: hits, their analogues and other compounds. The true share with any hit is near 7.5%.
NPC1 prom act: NPC1 promoter activation; Huh7 NPC1 promoter luciferase reporter, 24 h; Potency, µM (highest dose often 9.22 µM), for the others: top-dose activation, hits mostly activators; 320,000 tested, 2.4% active; AID 485313; note: % of control where 0% means no effect; nearly all actives have a fitted effect of over 60% in size
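Huh7 cells stably carrying NPC1 promoter–luciferase, plated in Opti-MEM with 10% FBS for 2 h, were exposed to compound in DMSO for 24 h at 37 °C; luciferase reagent was added for 10 min and luminescence read.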
SMN2 splice up: enhancers of SMN2 splice variant expression | HEK293 SMN2-luciferase splicing reporter, luminescence, 30-36 h | Potency, µM (series often up to 46.1 µM), for inactives: at the highest dose activity change, positive = activation, actives largely listed as activators | 210,000 tested, 2.8% active | AID 1458; note: % of control where 0% means no effect; nearly all actives have a fitted effect of over 55% in size
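HEK293 cells carry an SMN2 […]–luciferase reporter in which exon 7 inclusion puts luciferase in frame. Cells were plated 10-12 h before compound addition, then incubated 30-36 h at 37C. ONE-Glo luminescence was read; sodium butyrate at 4.5 mM final served as control.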
ELG1 genotox: genotoxicity induction in ELG1-luciferase HEK293T cells; HEK293T ELG1-luciferase reporter, luminescence, 16 h; Potency, µM (titrated, usually from 46 µM), inactives show at the highest dose activity change, positive = activation, most hits filed as activators; 330,000 tested, 1.3% active; note: % of control where 0% means no effect; nearly all actives have a fitted effect of over 60% in size
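Quantitative HTS format in 1536-well plates. HEK293T ELG1-luciferase reporter cells receive test compound and are incubated 16 hr at 37 °C, 5% CO2; ONE-Glo added, 30 min room temperature, then luminescence read.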
FLuc modulator: counter-screen for miR-21 project: firefly luciferase inhibitors or activators; P08659; purified FLuc, Km substrates, luminescence inhibition; Potency, µM (series often up to 57.5 µM), without a hit: at the top dose activity change, negative = inhibition, usual class: inhibitors; 360,000 tested, 6.9% active; AID 588342;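 note: plate controls were vehicle for no effect and reference inhibitor for full effect; nearly all actives have a fitted effect of over 55% in size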
Target sequence (P08659 whole entry, looked up): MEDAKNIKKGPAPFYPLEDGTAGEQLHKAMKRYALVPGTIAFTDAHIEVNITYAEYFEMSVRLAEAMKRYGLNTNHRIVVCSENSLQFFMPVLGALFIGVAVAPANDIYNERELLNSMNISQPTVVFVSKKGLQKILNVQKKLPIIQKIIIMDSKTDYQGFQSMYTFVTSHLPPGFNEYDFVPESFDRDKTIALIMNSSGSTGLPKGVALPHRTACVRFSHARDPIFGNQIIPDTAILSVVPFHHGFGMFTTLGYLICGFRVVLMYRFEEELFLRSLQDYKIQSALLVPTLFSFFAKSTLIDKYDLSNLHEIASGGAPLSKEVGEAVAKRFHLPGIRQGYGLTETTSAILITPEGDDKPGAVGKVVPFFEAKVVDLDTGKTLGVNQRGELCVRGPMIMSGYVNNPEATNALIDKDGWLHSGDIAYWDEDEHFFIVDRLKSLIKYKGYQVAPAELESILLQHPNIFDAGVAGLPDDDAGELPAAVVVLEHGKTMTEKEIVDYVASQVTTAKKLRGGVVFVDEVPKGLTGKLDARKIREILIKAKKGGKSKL
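Purified P. pyralis luciferase, 10 nM final, with Km-level 10 uM D-luciferin and 10 uM ATP in 50 mM Tris acetate pH 7.5, 10 mM Mg acetate, 0.01% Tween-20, 0.05% BSA; 6-point qHTS titration about 60 µM downward; luminescence read.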
Rab9 prom act: activators of Rab9 promoter | Huh7 Rab9 promoter-luciferase reporter, luminescence, 24 h | Potency, µM (doses to about 9.22 µM), without a hit: top-dose activation, negative = inhibition, most hits filed as activators | 320,000 tested, 2.8% active | AID 485297; note: % of control where 0% means no effect; nearly all actives have a fitted effect of over 60% in size
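Luminescence read-out: Huh7 cells stably expressing Rab9-luciferase, treated 24 h with compound at 37 °C, then lysed with luciferase reagent for 10 min at ambient before reading.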
KinaseGlo FLuc: Kinase-Glo luciferase inhibition (counter-screen) | Q27757 | Kinase-Glo luciferase, ATP luminescence, 8 min | Potency, µM (highest dose often 38.3 µM), inactives show at the top dose activity change, negative = inhibition, hits mostly inhibitors | 200,000 tested, 0.28% active | AID 1379; note: % is set by controls: 0 for no effect and ±100 for the full control effect; nearly all actives have a fitted effect of over 60% in size
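Light output from Kinase-Glo luciferase with luciferin and 10 uM ATP in 50 mM imidazole pH 7.2, KCl, MgCl2, Tween 20, BSA; compound pin-delivered, 8-min ambient incubation, then luminescence read.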
Numbers without * were called inactive; ? = inconclusive; . = no result given; [ ] = remark or other dose. Calls come from the whole dose curve; as a rule, active = well fitted curve in the direction sought with a large enough effect; inconclusive = small, poorly fitted or top-dose-only effect, or another doubt; inactive = no such curve, though single readings can be large; an effect the other way counts as inactive or inconclusive. Potency is the fitted concentration of half-maximal effect.

SMILES | NPC1 prom act | SMN2 splice up | ELG1 genotox | FLuc modulator | Rab9 prom act | KinaseGlo FLuc
COc1ccc(N(C(C)=O)S(=O)(=O)c2cccc3cccnc23)cc1 | -4.9% | 12.8% | 2.5% | 0.0% | -3.0% | -2.9%
CCOC(=O)c1nn(-c2ccc(F)cc2)cc1O | ? | -16.7% | ? | ? | ? | 8.1%
Cc1c(NC(=S)NC(=O)Cc2ccccc2)cccc1C(=O)O | 0.9% | 21.3% | 7.8% | ? | 16.0% | 4.2%
CCOc1ccc(CNC(=O)c2ccc3c(c2)nc2n3CCOC2)cc1 | . | . | . | -13.3% | . | .
COc1ccc(C(=O)Nc2ccccc2C(=O)NC(Cc2c[nH]c3ccccc23)C(=O)O)cc1 (stereo unspecified) | 2.2% | -9.7% | 2.8% | 15.1µM* | -3.1% | -1.4%
COc1cccc(Cn2c(=O)c(C)nc3cnc(N4CCOCC4)nc32)c1 | . | -8.9% | . | . | . | -2.1%
O=C1c2ccccc2C(=O)N1C[C@]1(C(=O)O)NCCS1(=O)=O | . | 3.9%[9.22 µM] | . | . | . | -9.4%[7.66 µM]
O=C(OC[C@@H](O)CO)c1ccccc1Nc1ccnc2cc(Cl)ccc12 | . | -13.1%[20.6 µM] | . | . | . | 1.6%[17.1 µM]
Cc1c(C(=O)OCC(=O)NCC2CCCO2)cccc1[N+](=O)[O-] (stereo unspecified) | -3.6% | -2.9% | 2.7% | 3.3% | -1.0% | -0.9%
O=S(=O)(N/N=C\C=C\c1ccccc1)c1ccc(Br)cc1 | -2.7% | 13.4% | -0.3% | 0.4% | 0.4% | -1.1%
N#Cc1nc(/C=C/c2ccc(F)cc2)oc1N1CCCCCC1 | . | -0.8% | . | -10.2% | . | .
COc1ccc(C(=O)NCCSc2c[nH]c3ccccc23)cc1OC | . | -10.0% | . | -1.5% | . | .
c1ccc2oc(C3=NNC(=NC4CC4)SC3)cc2c1 | 0.282µM* | 1µM* | ? | 0.757µM* | 0.316µM* | ?
CN(C)C1=NCCN1CCCCc1ccccc1 | 0.6% | . | 0.6% | -0.4% | -2.3% | .
O=C(Nc1nc2c(s1)CCCC2)c1ccc2ncsc2c1 | ? | 0.501µM* | ? | 2.39µM* | ? | -11.9%
CCCOC(=O)c1cc(-c2ccc(C=O)o2)ccc1Cl | 21.9% | ? | 10.9% | ? | 28.4% | -1.0%
O=C1/C(=C/c2cccc(O)c2)SC(=S)N1CC1CCCO1 (stereo unspecified) | -12.8% | . | 5.3% | ? | -8.9% | .
N#C/C(=C\c1ccc(N2CCCCC2)o1)C(=O)Nc1cccc(Br)c1 | 2.51µM* | -15.3% | ? | 2.69µM* | 2µM* | -4.6%
CCc1ccc(C(=O)Nc2cccc(-c3nn[nH]n3)c2)s1 | 1.6% | . | 0.1% | 1.51µM* | 23.2% | .
COc1cccc(/C=N/c2nc3ccccc3[nH]2)c1O | -2.8% | . | 10.6% | 19µM* | -1.0% | .
O=C(N/N=C/c1ccco1)c1cc(-c2cccc(Br)c2)nc2ccccc12 | -0.2% | -46.1% | -0.7% | 4.78µM* | -0.3% | -0.9%
COc1ccc(CN2C(=O)c3cccnc3C2=O)cc1S(=O)(=O)NC(C)C | -7.1% | . | 2.4% | 7.3% | 2.7% | .
Cc1ccc(/C=N/NC(=O)C[n+]2ccccc2)s1 | -0.3% | . | 6.9% | -1.4% | 2.3% | .
Cc1ccc2c(c1)sc1nc(-c3cc4ccccc4oc3=O)cn12 | . | -12.2% | . | 0.426µM* | . | .
COc1ccc(C(=O)C2CCN(C(=S)NCCc3ccc(OC)c(OC)c3)CC2)cc1 | -9.4% | . | -3.9% | 19µM* | -19.6% | -4.2%
SMILES | NPC1 prom act | SMN2 splice up | ELG1 genotox | FLuc modulator | Rab9 prom act | KinaseGlo FLuc
Cc1c(C)n(CCc2ccccc2)c2ncnc(NCCCO)c12 | 1.78µM* | . | ? | 10.7µM* | 1.58µM* | .
COCCn1c(C)c(C)c2c(NCCc3ccccc3)ncnc21 | 0.355µM* | . | ? | 0.849µM* | 0.501µM* | .
Fc1ccc2nc(Nc3ccccc3)sc2c1 | 2.82µM* | 15.8µM* | ? | 7.57µM* | 2.24µM* | -4.1%
Clc1ccccc1/C=N/NC1=Nc2cccc3cccc1c23 | ? | 5.62µM* | 16.4µM* | 0.849µM* | 4.47µM* | 0.4%
Cc1ccc(NC(=O)NC2CCCCCCC2)cc1C | 3.98µM* | . | ? | 7.57µM* | 3.55µM* | .
CC1CCc2nc(NC(=O)C3CCCO3)sc2C1 (stereo unspecified) | 0.501µM* | 2µM* | 1.16µM* | 2.13µM* | 0.501µM* | -1.9%
COc1cccc(OC)c1C(=O)Nc1ccc2c(c1)OCCO2 | -1.6% | 0.6% | -1.2% | -0.7% | -10.7% | 13.0%
O=C(NCCc1ccccc1)NC1CCCCC1 | 1.12µM* | 11.2µM* | ? | 10.7µM* | 0.562µM* | -0.4%
O=c1oc(/C=C/c2ccccc2)nc2sc3c(c12)CCC3 | 21.4% | 11.2µM* | 14.1µM* | 0.953µM* | ? | -23.0%
CC(C)c1ccc(Cc2cn3cc(-c4cc5ccccc5oc4=O)nc3s2)cc1 | . | -25.4% | . | -17.1% | . | .
CCOC(=O)C1(Cc2ccccc2Cl)CCN(C(=O)CCn2ccnc2C)CC1 | 21.6% | . | 5.1% | 19µM* | ? | -1.2%
CCOCCc1nnc(NC(=O)C2CC(=O)N(c3ccc(OCC)cc3)C2)s1 (stereo unspecified) | -4.4% | . | 1.6% | -3.1% | 5.0% | .
O=C(CN1C(=O)/C(=C/c2ccc(F)cc2)SC1=S)NC1CCS(=O)(=O)C1 (stereo unspecified) | -1.0% | . | 0.5%[9.26 µM] | -6.5% | 10.8% | .
Cc1cc(C)c2nc(Nc3nc(-c4ccccc4)cc(=O)[nH]3)nc(C)c2c1 | 8.5% | . | 4.2% | 1.69µM* | 1.3% | .
O=C(COC(=O)Cc1c(Cl)cccc1Cl)NC1CCCC1 | . | . | 2.0% | . | . | .
Cc1ccc(-c2nc(N/N=C/c3cccnc3)c3ccccc3n2)cc1 | ? | ? | ? | 0.12µM* | 3.55µM* | 7.94µM*
CC1(C2CC2)NC(=O)N(CC(=O)NCc2ccc(Cl)cc2Cl)C1=O (stereo unspecified) | 0.2% | . | 2.0% | -5.9% | -1.3% | .
O=c1cnnc(N/N=C/c2cccs2)[nH]1 | 2.6% | . | -3.6% | -3.0% | 0.4% | .
CCOC(=O)c1sc(NC(=O)C2CC2)cc1C | 7.7% | 5.2% | 6.2% | ? | 19.1% | -0.7%
CC1CCCC2(C1)NC(=S)c1c(sc3c1CCCC3)N2 (stereo unspecified) | -4.3% | -20.7% | 29.2% | 23.9µM* | -5.0% | 1.3%
NC(=O)c1ccsc1NC(=O)c1ccc(N2CCCC2=O)cc1 | 2.24µM* | 17.8µM* | 1.64µM* | 3.01µM* | 0.631µM* | ?
